# Reference: ChEMBL document CHEMBL4513216, “Probing the Open Global Health Chemical Diversity Library for Multistage-Active Starting Points for Next-Generation Antimalarials” (ACS Infect Dis, 2020)
# The whole screen tested about 69,000 compounds, of which about 8,600 (12%) showed an effect of 50% or more. Many of the other results were omitted from the sample, so strong results are more common in it than they were.
# Tested on: Plasmodium berghei
# Assay: Screen against P. berghei liver stage (PbLuc), transformed with Luciferase, at 10uM
# Assay type: functional, HepG2
# Details: tested at 10 uM
row,Compound,INHIBITION [%]
1,Cc1nnc(CNCC2(O)CCCN(Cc3ccc(F)c(F)c3)C2=O)[nH]1 (centres undefined),-1.33
2,Cc1ccc(CN2C[C@H](C(=O)N3CCCCO3)[C@@H]3CCO[C@@H]3C2)o1,-12.1
3,Cc1ccc(F)c2c1CCCN2C(=O)c1cn(CC(=O)N(C)C)nn1,29.1
4,CC(C)Nc1ncccc1C(=O)NCc1ccnn1C,43
5,Cn1cc(CC2CCN(C(=O)NCCCc3ccc(O)cc3)C2)cn1 (centres undefined),49.2
6,Cn1nc(COc2cncnc2)c2c1CCN(Cc1ccco1)C2,63.5
7,CN1N=C(C(=O)N(Cc2ccco2)C2CCCC2)CCC1=O,46.1
8,CCOc1ccc(NC(=O)NCc2cccnc2OCC)cc1,13.6
9,CC(=O)NCC(=O)N1CCC(C2CCN(Cc3ccc(Cl)cc3)C2)CC1 (centres undefined),26.9
10,CN(c1ncc(S(N)(=O)=O)s1)C1CCC1,52.2
11,CC(C)(C)C(=O)NCCCn1cncn1,-21.9
12,COc1c(CNC2CCc3cc(C)ccc32)c(C)nn1C (centres undefined),21.5
13,Cc1nc(C(C)C)sc1C(=O)NCCNc1ncccc1C#N,-29.1
14,CC(=O)NC1CCCc2c1[nH]c1ccc(F)cc21 (centres undefined),62.4
15,Cc1ccc(SCCN(C)C(=O)c2cn(CCN)nn2)cc1,-122
16,CN(C)c1nc2c(c(N(C)C)n1)CCN(C(=O)CN1C[C@H]3CC[C@@H]1C3)C2,11.7
17,CC(C)CCNC(=O)CNC(=O)N1CCc2c([nH]c3ccc(Cl)cc23)C1,-2.13
18,Cn1cc(CN2CC[C@@H](NS(C)(=O)=O)[C@@H]2Cc2cccnc2)cn1,54.4
19,CCCNC(=O)COc1cccc(-c2nc(C(C)C)no2)c1,31.3
20,Cc1ncc(CNCC2CCC(C(N)=O)CC2)n1-c1ccccc1 (centres undefined),30.8
21,CCC[C@H]1CN(Cc2ccc(N(C)C)nc2)C[C@@H]1NC(=O)CSC,33.1
22,COCCNC(=O)NC1(c2ccccc2F)CC1,20

row,Compound,INHIBITION [%]
1,Cn1c(=O)oc2ccc(NC(=O)N3CCSCC3)cc21,24.7
2,CCc1ccc(NC(=O)C2CCN(C(=O)COC)CC2)cc1,39.3
3,COCCN1CCC(CN(CC2CCCO2)C(=O)Cn2cccn2)CC1 (centres undefined),15.4
4,Cc1cccc2[nH]c(COCC(=O)N3CCCn4cncc4C3)nc12,22.7
5,COc1ccc(CN2CCC3(CC(C(=O)NCC(C)C)=NO3)C2)cc1 (centres undefined),78.2
6,Cn1cc(CN2CCc3ccc(=O)n(Cc4ccncc4)c3CC2)cn1,20.6
7,Cn1c(CN2CCN(c3cccnc3)CC2)cc2ccccc21,27.4
8,O=C(c1ccc(Cl)o1)N1CCCC(c2cc(C(F)(F)F)[nH]n2)C1 (centres undefined),63.4
9,COCc1nc(CNC2CCCC(C)(C)C2)no1 (centres undefined),25.1
10,CCN1CCN(C(=O)Cc2ccc(S(=O)(=O)C(F)F)cc2)CC1,55.9
11,c1cnn(CC2CN(c3ncnc4sccc34)CCO2)c1 (centres undefined),45
12,CCc1nc(CCNC(=O)Nc2ccc(C(=O)NC)cc2)cs1,57.7
13,Cc1cc(CN2C[C@@H]3COC[C@H](C(=O)N4CCCCO4)[C@@H]3C2)oc1C,45.1
14,Cc1ccc(CNCC2CCCN2c2cccnn2)s1 (centres undefined),-19.9
15,CC(C)(C)CN1CCCC2(CCN(C(=O)c3cn[nH]c3)C2)C1 (centres undefined),68
16,Cc1nc2ccccc2n1Cc1cc(C(=O)N(C)C2CCOCC2)no1,37.3
17,Cc1cc(C)n(C2CN(c3nc(-c4ccncc4)nc4c3CCC4)C2)n1,81.4
18,Cc1cc(C)n(CC(=O)N2CCC(Nc3cccnn3)CC2)n1,-7.95
19,CC(C)OCCCN(Cc1cnn(C)c1)Cc1ccccn1,-51.3
20,CCOc1cccc(NC(=O)c2cc(C)on2)n1,44.1
21,Cc1ccc(Cl)c(C)c1NC(=O)N1CCCN(Cc2ccccn2)CC1,46.3
22,Cc1cc2nc(C(C)C)cc(NCC(c3ccccn3)N(C)C)n2n1 (centres undefined),28

row,Compound,INHIBITION [%]
1,c1cc(-c2cn[nH]c2)ccc1CN1CCCCC1,10.6
2,c1ccc(CN2C[C@@H]3CC[C@H]2CN(Cc2nnc(C4CC4)o2)C3)cc1,45.4
3,O=C1C[C@H]2[C@@H](CCN2C(=O)c2ccccc2)N1CCN1CCOCC1,30.1
4,CC(=O)N1CCN(C(=O)C2CCN(c3cccnn3)C2)CC1 (centres undefined),-8.12
5,Cc1cnc(CN2CCC(N(C)Cc3noc(C4CC4)n3)C2)o1 (centres undefined),33.3
6,COCCN1C(=O)[C@@H]2CC[C@H]1CN(c1nccc(C3CCCC3)n1)C2,-47.9
7,Cc1nnsc1CN1C[C@@H]2CC[C@H]1CN(Cc1ccc(F)cc1)C2,29.1
8,c1cncc(-c2noc(CNCC3CCCN3c3cccnn3)n2)c1 (centres undefined),-7.81
9,CN(C)C(=O)NC1COC2(CCN(C(=O)Nc3ccccc3)CC2)C1 (centres undefined),42.1
10,Cc1ccc(Nc2nccc(C3CN(C(C)C)C3)n2)nc1,61.7
11,Cc1cc(C)c2c(c1)C(CC(=O)O)C(=O)N2 (centres undefined),54.8
12,CN1CCN(CC2CC2)C(=O)C12CCN(C(=O)CC(F)(F)F)CC2,-14.2
13,O=C1CCCN1CCCNCc1cc(O)c2cccc(F)c2n1,-15.8
14,Cc1ccoc1C(=O)N1CCO[C@H]2[C@H](OCCN(C)C)CC[C@@H]21,22.4
15,CN(C)c1ncc(I)c(C2CCCCN2C)n1 (centres undefined),-0.232
16,COCCN1CCC(NCc2ccc(Cl)cc2)C1 (centres undefined),23.4
17,CC(C)NC(=O)[C@@]12CCO[C@@H]1CCN(Cc1ccc3c(c1)OCO3)C2,33.5
18,CN(C)C[C@H]1OC[C@@H]2CCN(S(=O)(=O)c3ccccc3)C[C@@H]21,26.7
19,c1ccc(Cn2ccnc2CNCC2CCCN2c2cccnn2)cc1 (centres undefined),4.71
20,Cc1cc(C(=O)NCCC(=O)N2CCCc3ccccc32)no1,1.51
21,CCc1cc(N2CCC(NCCc3ccccc3F)CC2)nc(C)n1,11
22,O=C1CCc2cc(S(=O)(=O)NC(=O)c3ccc4c(c3)COC4)ccc2N1,62.9

row,Compound,INHIBITION [%]
1,CN(C)c1cc(C(=O)N2CCCCC2Cn2cccn2)ccn1 (centres undefined),17.5
2,c1cncc(OC[C@@]23CCC[C@@H]2CN(CC2CCOCC2)C3)c1,47.4
3,O=c1cc(Cn2ccnc2)nc2n1CCCN(Cc1ccncc1)C2,-32
4,Cc1cc(N2CCN(C(=O)Cc3c(C)nc(C)[nH]c3=O)CC2)cc(C)n1,14.9
5,COc1ccc(Cl)cc1CN(C)CC(=O)Nc1ccnn1C(C)C1CC1 (centres undefined),-75.4
6,CCN(Cc1noc(CC(C)C)n1)Cc1ccccc1OCC(=O)O,11.8
7,Cc1noc(C)c1CN1CCOC2(CCCN(c3ccccn3)C2)C1 (centres undefined),20.9
8,Cc1nnn2c1COC(CNCc1ccncc1)C2 (centres undefined),39.3
9,COc1ccc(CN2C[C@H](OCC3CCOCC3)[C@H]3COC[C@H]32)cc1,41.8
10,Cc1ccccc1OCC(=O)NCC(c1ccc(N(C)C)cc1)N(C)C (centres undefined),27.5
11,O=C(C1=COCCO1)N1CC(Oc2nc3c(Cl)cccc3s2)C1,74.6
12,Cn1ccc(CN2CCCC23CCNCC3)n1,-12.1
13,Cc1nc(-c2ccc(S(=O)(=O)N3CCSC3)cc2)co1,39.6
14,Cc1ccc(C)c(C(O)CN(C)Cc2nnc3ccccn23)c1 (centres undefined),23.3
15,CNC(=O)C(CCSC)NC(=O)c1ccc2ccccc2n1 (centres undefined),19.1
16,CC(=O)N[C@@H]1CN(C2CCN(c3cccc(C)c3C)CC2)C[C@H]1C(C)C,66.1
17,CCOCCCNC(=O)c1nnn(Cc2ccccc2)c1OC,13.5
18,Cc1c[nH]c(CN(C)c2nc(C3CCCC3)nc3c2cnn3C)n1,60.1
19,OC1(CN2CCCC2)CCCN(Cc2cnc(-c3ccccc3)nc2)C1 (centres undefined),45.7
20,c1ccc(CN2CCO[C@H]3[C@H](OCCN4CCCC4)CC[C@@H]32)nc1,26.8
21,O=C(c1cccc(CNS(=O)(=O)c2ccc(F)cc2)c1)N1CCCC1,15.6
22,Clc1ccccc1C1(c2ccnc(C3CCCC3)n2)CCNCC1,94.4

row,Compound,INHIBITION [%]
1,O=C(NC1CC1)N1CCc2ncnc(-c3ccncc3)c2CC1,-17
2,CC(C)(C)n1ncc2c1NC(=O)CC2c1cccs1 (centres undefined),-0.87
3,C=C(C)COc1ccccc1CN1CCC(NC(C)=O)CC1,19.4
4,CCc1ncnc(N2CCOCC2C2CC2)c1F (centres undefined),57.5
5,CN(Cc1cccnc1)C(CO)c1cccc(Br)c1 (centres undefined),85.2
6,COc1c[nH]c(C(=O)Nc2nc(C(C)(C)C)cs2)cc1=O,29.4
7,CCOCC(O)CN1CCN(C(=O)C2CCC2)CC1 (centres undefined),-14.6
8,CN(C)c1nc2n(c(=O)n1)CCN2C(=O)Nc1cccc(Cl)c1,78.1
9,CNc1cc(C2CCCN(C(=O)c3ccc(=O)[nH]n3)C2)ccn1 (centres undefined),15.5
10,C=C(C)COc1ccc(C(=O)NCC2CC(CC)=NO2)cc1 (centres undefined),6.26
11,CN(C)S(=O)(=O)N1CCCC(c2cccc(Cc3ccccc3)n2)C1 (centres undefined),84
12,CNc1snc(C)c1C(=O)N1CCCC(n2nc(C)cc2C)C1 (centres undefined),32.8
13,Cc1nc(CN2CCCCC2CCc2ccc(O)cc2)co1 (centres undefined),12.6
14,CC(C)OCc1ccc(CNC(=O)NC2(CO)CCCC2)cc1,46.1
15,CN(Cc1cccnc1)Cc1cn2c(n1)CN(C1CCOC1)CC2 (centres undefined),28.3
16,O=C(NCc1csc(Br)c1)c1cnccn1,-43.6
17,Cc1ccc(NC2CCCN(CCc3ccccc3)C2)nn1 (centres undefined),-28
18,CCOc1cc(Cl)ccc1CNC(=O)N(C)CC(C)(C)O,25.2
19,CN(CCO)Cc1nnc(C2CCN(C(=O)C3CCOCC3)CC2)n1C,39.1
20,CCn1c(C(=O)N2CCCN(CC(N)=O)CC2)cc2ccccc21,-27.8
21,CCCn1nnc(NCc2ccccc2OCc2ccc(Cl)cc2)n1,-36.8
